Experimental data published in PubChem BioAssay AID720690 (Broad Institute, 2013).
Results with a measured potency or affinity are listed apart. A number with no mark means an inactive call.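 Rule for the calls: active = every repeat run showing a signal drop whose fitted half-maximal concentration is at most twice the top tested concentration; inconclusive = repeat runs disagree, or flat partial drop, or poor fit; inactive = the rest.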

Assay: HEK293T cytotoxicity, dose response, cytotoxicity control for miR-122 modulator project, cell-based, activator set, cherry-pick (AID 720690);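 note: 0% = neutral control wells and -100% = MG132 cytotoxic control wells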
Conditions: HEK293T viability, CellTiter-Glo luminescence, 48 h; series mostly up to 26 µM; activity change, negative = cytotoxicity: at the top concentration

Structure (SMILES) | activity change, negative = cytotoxicity
CC(=O)N1[C@H](CO)[C@@H](c2ccccc2)[C@H]1CN(C)C(=O)CN1CCOCC1 | -3.31%
CC(C)c1ccc(CNC(=O)CSCC(=O)Nc2ccc3ccccc3c2)cc1 | -9.7%
CN1C(=O)c2cc(NS(=O)(=O)c3cccc(F)c3)ccc2OC[C@H]2O[C@@H](CC(=O)NCCN3CCCCC3)CC[C@H]21 | -0.413% [at 23.5 µM]
C/C=C/c1ccc([C@H]2[C@@H](CNC(=O)CC)N(Cc3ccccn3)[C@H]2CO)cc1 | -11.2%
O=C(NC[C@H]1[C@@H](c2ccccc2)[C@@H](CO)N1CC1CCCC1)c1ccncc1 | -12.6%
CCNC(=O)C[C@@H]1CC[C@H]2[C@H](COc3ccc(NC(=O)c4ccccc4)cc3C(=O)N2C)O1 | 5.53%
CCCNC(=O)N1C[C@@H]2[C@H](c3ccccc31)[C@@H](CO)N2C(=O)C1CCOCC1 | -10.2%
CCN(C[C@H]1[C@H](c2ccccc2)[C@@H](CO)N1C(=O)C1CC1)C(=O)NC1CCCC1 | -0.731%
CCC(=O)N1[C@H](CO)[C@@H](c2ccccc2)[C@@H]1CN(C)C(=O)CN1CCOCC1 | 2.2% [at 23.5 µM]
CCCNC(=O)C[C@@H]1CC[C@H]2[C@@H](COc3ccc(NC(=O)c4ccc(C(F)(F)F)cc4)cc3C(=O)N2C)O1 | -11.3%
CC(=O)N(C)C[C@H]1[C@@H](c2ccc(-c3ccc(F)cc3)cc2)[C@@H](CO)N1C(C)=O | 10.1%
CC(=O)N(C)C[C@@H]1[C@@H](c2ccccc2)[C@H](CO)N1C(=O)C1CCC1 | -7.02%
COCC(=O)Nc1ccc2c(c1)C(=O)N(C)[C@@H]1CC[C@H](CC(=O)NCCCN(C)C)O[C@H]1CO2 | -12.7%
CCCNC(=O)C[C@H]1CC[C@H]2[C@H](COc3ccc(NC(=O)c4ccc(C(F)(F)F)cc4)cc3C(=O)N2C)O1 | -13.1% [at 23.5 µM]
CCNC(=O)C[C@H]1CC[C@@H]2[C@H](COc3ccc(NC(=O)c4cccs4)cc3C(=O)N2C)O1 | 3.03%
CN1C(=O)c2cc(NC(=O)Nc3cccc(Cl)c3)ccc2OC[C@@H]2O[C@H](CC(=O)NCCc3ccncc3)CC[C@H]21 | 15.3%
C/C=C/c1ccc([C@@H]2[C@@H](CO)N[C@@H]2CN(CC)C(=O)CN2CCOCC2)cc1 | 8.67%
C[C@H](CO)N1C[C@H](C)[C@@H](CN(C)C(=O)C2CCOCC2)Oc2cc(C#Cc3ccncc3)ccc2S1(=O)=O | -19.7%
COCC(=O)N(C)C[C@@H]1[C@@H](c2ccccc2)[C@H](CO)N1C(=O)Cc1ccncc1 | -2.97% [at 23.5 µM]
CCCC(=O)Nc1ccc2c(c1)C(=O)N(C)[C@H]1CC[C@@H](CC(=O)NCCN3CCCCC3)O[C@H]1CO2 | -9.56% [at 23.5 µM]

Structure (SMILES) | activity change, negative = cytotoxicity
CN1C(=O)c2cc(NC(=O)Cc3ccccc3)ccc2OC[C@@H]2O[C@@H](CC(=O)NCc3ccc(Cl)cc3)CC[C@H]21 | -7.38%
CN1C(=O)c2cc(NC(=O)c3cccc(F)c3)ccc2OC[C@@H]2O[C@@H](CC(=O)Nc3ccccc3)CC[C@@H]21 | -29.8% [at 23.5 µM]
CCCC(=O)Nc1ccc2c(c1)C(=O)N(C)[C@@H]1CC[C@H](CC(=O)N3CCc4ccccc4C3)O[C@H]1CO2 | -5.47%
CCN(C[C@H]1N[C@H](CO)[C@H]1c1ccc(-c2ccc(F)cc2)cc1)C(=O)COC | -5.25%
COCC(=O)N1[C@H](CO)[C@H]2c3ccccc3N(C(=O)c3ccccc3F)C[C@H]21 | -7.76% [at 23.5 µM]
CN1C(=O)c2cc(NC(=O)c3cccs3)ccc2OC[C@@H]2O[C@@H](CC(=O)N3CCOCC3)CC[C@H]21 | 4.42% [at 23.5 µM]
CC(=O)Oc1ccc2c(c1)C(=O)c1ccccc1CO2 | 2.59%
C[C@H](CO)N1C[C@H](C)[C@@H](CN(C)CC2CCCCC2)OCCCC[C@H](C)Oc2ccc(NC(=O)Nc3cccc4ccccc34)cc2C1=O | -16.2%
COC(=O)C[C@H]1CC[C@H]2[C@H](COc3ccc(NC(=O)NC(C)C)cc3C(=O)N2C)O1 | 2.42%
CNC(=O)C[C@H]1CC[C@@H]2[C@@H](COc3ccc(NC(=O)c4cccc(OC)c4)cc3C(=O)N2C)O1 | -16.4%
COc1ccc(-c2cn3c(C)c(C(=O)Nc4cccc(NC(C)=O)c4)sc3n2)cc1 | 39.5%
CNC(=O)C[C@H]1CC[C@@H]2[C@H](COc3ccc(NC(=O)Nc4cccc(F)c4)cc3C(=O)N2C)O1 | -6.54%
CN1C(=O)c2cc(NC(=O)c3cccc(F)c3)ccc2OC[C@H]2O[C@H](CC(=O)O)CC[C@H]21 | 1.11%
CNC(=O)C[C@H]1CC[C@H]2[C@@H](COc3ccc(NC(=O)c4cccc(OC)c4)cc3C(=O)N2C)O1 | -3.39%
O=C(Nc1ccccc1N1CCN(C(=O)c2ccc(Cl)cc2)CC1)c1cccnc1 | -3.86%
CC(C)NC(=O)Nc1ccc2c(c1)C(=O)N(C)[C@H]1CC[C@H](CC(=O)NCC(F)(F)F)O[C@H]1CO2 | 12.3%
CN1C(=O)c2cc(NC(=O)c3cccc(F)c3)ccc2OC[C@H]2O[C@@H](CC(=O)O)CC[C@H]21 | 8.84%
CNc1nc(NCC2CCCCC2)c2sccc2n1 | -0.267%
CN1C(=O)c2cc(NC(=O)c3cccs3)ccc2OC[C@@H]2O[C@H](CC(=O)NCC(F)(F)F)CC[C@H]21 | -2.83%
COc1cccc(NC(=O)Nc2ccc3c(c2)C(=O)N(C)C[C@@H](OC)[C@@H](C)CN[C@H](C)CO3)c1 | -1.4% [at 23.5 µM]
